Assay outcomes: PubChem, University of Kansas High Throughput Screening Laboratory
The full list was thinned out, with hits kept by preference.
Pf apPOL inh = Pf-apPOL DNA polymerase inhibition; AID 1794808; 0.25% of 210,000 active; Recombinant Pf-apPOL, molecular beacon fluorescence, 1.5 h; inhibition, % at 10 µM
mHTT-CaM PPI inh = inhibitors of human mutant huntingtin-calmodulin interaction; AlphaScreen His-mHTT/GST-CaM binding, luminescence; P42858; inhibition, % at 15 µM; 3.6% of 190,000 active
Of the large screens only hits and unclear results are named; the others gave an inactive call; ! = a repeat was not active. Rule as the data show it: active = inhibition above about 50%; inactive = the rest.

CC(=O)C(C)(CCC#N)CCC#N	none (no result: mHTT-CaM PPI inh)
O=C(Nc1ccc(Br)cc1F)N1CC2CCCN2c2ccccc21 (centres undefined)	none
O=C(COc1ccccc1)N1CCC(c2ccn3ncc(C(=O)N4CCOCC4)c3c2)CC1	none
COCCN=C1Nc2ccccc2NC12CCCN(C(=O)c1cc(F)ccc1F)C2 (centres undefined)	none
O=c1ccc(-c2ccc(F)cc2)nn1CCc1nc(-c2cccc(Br)c2)no1	mHTT-CaM PPI inh 56
COc1cccc2c1OC1(C=C2)N(C)c2ccc([N+](=O)[O-])cc2C1(C)C (centres undefined)	none
O=C(Nc1cccc(Br)c1)c1cnccn1	none
CC1CCN(C(=O)C2CC(=O)N(CCc3c[nH]c4ccc(F)cc34)C2)CC1 (centres undefined)	none
COc1cccc2c1C(=O)c1c(O)c3c(c(O)c1C2=O)CC(O)(C(=O)CO)CC3OC1CC(N)C(O)C(C)O1 (centres undefined)	none (no result: mHTT-CaM PPI inh)
COc1cccc(C2CC(=O)C3=C(C2)Nc2ccccc2NC3c2ccc(C(F)(F)F)cc2)c1 (centres undefined)	mHTT-CaM PPI inh 53
COc1cc(OC)cc(N2CCN(Cc3ccccc3)C(C)C2=O)c1 (centres undefined)	none
CCN(C(=O)CN1C(=O)c2ccccc2C1=O)c1ccccc1	mHTT-CaM PPI inh 98.1
C=CCN1N=C(NC(=O)c2cccc(Br)c2)SC=C1c1ccccc1	mHTT-CaM PPI inh 55
Cc1cccc(-c2nc(-c3ccc(-n4ccnc4)nc3)no2)c1	none
CC(C)N1C/C(=C\c2cccs2)C(=O)/C(=C/c2cccs2)C1	mHTT-CaM PPI inh 54!
O=C1CSC(c2cccc([N+](=O)[O-])c2)N1c1ccc(Oc2ccccc2)cc1 (centres undefined)	mHTT-CaM PPI inh 78
O=C1NC(=Nc2ccccc2)S/C1=C/c1cc(Br)cc(Cl)c1O	mHTT-CaM PPI inh 96
O=C1OC(c2ccccc2F)=N/C1=C/c1ccc(Cl)cc1Cl	none
CCCCN(CC)C(=O)c1ccc(OC)cc1OC	none
Cc1sc(NC(=O)CSc2ccc(F)cc2)c(C(N)=O)c1C	none
Cc1ccc2c(c1)C(=O)N1CCCC1C(=O)N2CC(=O)N1CCN(C)CC1 (centres undefined)	none
COc1ccc(-c2cn3c(n2)N(C(=O)Cc2cccs2)CCC3)cc1	none
COc1cc(C)c(S(=O)(=O)n2cnc3cc(C)c(C)cc32)cc1C	mHTT-CaM PPI inh 67
COc1cccc(-c2n[nH]c(C)c2NC(=O)C(C)(C)C)c1	none
CC(=O)N(CCC1(Cc2ccccc2)CCOC(C)(C)C1)Cc1ccccc1 (centres undefined)	mHTT-CaM PPI inh 55.8
Cc1cc2c(cc1C)NC(CC(=O)Nc1cccc(C(=O)O)c1)C(=O)N2 (centres undefined)	none
CCOc1ccccc1CN1CCc2nc(N3CCN(c4ncccn4)CC3)ncc2C1	mHTT-CaM PPI inh 100
CCN(CC)C(=O)Oc1c(I)cc(Cl)c2cccnc12	none
Cc1ccc2c(c1)NC1(CCN(C(=O)c3ccc(F)cc3)CC1)c1cccn1-2	mHTT-CaM PPI inh 87
O=[N+]([O-])c1ccc(C2Nc3c(cccc3C(F)(F)F)C3C=CCC32)cc1 (centres undefined)	none
Cc1ccc2c(C(=O)NCc3ccccc3Cl)cc(NC(=O)C(C)C)cc2n1	mHTT-CaM PPI inh 58
O=C(Cn1c(=O)oc2ccccc21)Nc1nnc(-c2ccco2)o1	none
CN(C)CC1CN(S(=O)(=O)c2ccccc2F)CC12CCOCC2 (centres undefined)	none
COC(=O)C1CNNC(=O)C1 (centres undefined)	none
O=C(O)c1ccnn1-c1ccccc1	none (no result: mHTT-CaM PPI inh)
COCCn1cc2c3c(cccc31)CN(C(=O)c1ccc(F)c(Cl)c1)CC2	none
NC(N)=NN=C1CCCCC1	none (no result: mHTT-CaM PPI inh)
COc1cccc(C(=O)N2CCN(c3ccc(-c4ccccn4)nn3)CC2)c1OC	mHTT-CaM PPI inh 100
Cc1ccnc(NC(c2cc(C)ccc2O)c2ccc3cccnc3c2O)c1 (centres undefined)	mHTT-CaM PPI inh 99.0
Cc1cc(C)c2ccc(CO)nc2c1O	none
COc1ccc(Cl)cc1C(=O)Nc1nc2ccc(S(C)(=O)=O)cc2s1	none
COc1cc2c(cc1OC)C(COc1ccc(F)cc1)N(C(=O)C1CC1)CC2 (centres undefined)	none
CSc1nc2ccccc2n1CC(=O)Nc1ccc(F)cc1	none
COc1ccccc1/C=C1\SC(=O)N(CNc2cccc(C)c2)C1=O	mHTT-CaM PPI inh 58
O=C(Cn1c(C(F)(F)F)nc2ccccc21)NCc1ccco1	none
COC(=O)C(NC(=O)C(C)(C)C)C12CC3CC(CC(C3)C1)C2 (centres undefined)	none
COc1ccccc1C1CC(=O)Nc2c1c(C)nn2-c1nc2ccccc2s1 (centres undefined)	none
CC1(C)C(C=C(Cl)Cl)C1C(=O)Nc1ccc(Br)cc1 (centres undefined)	mHTT-CaM PPI inh 53
CCOc1cc(/C=c2\sc3nc4ccccc4n3c2=O)cc(I)c1OC	none
